In a collection of fitness landscapes (doi:10.1016/j.celrep.2020.107928):
Over roughly 81,000 sequences, “one-hybrid fitness for binding parS DNA” has its median near -0.17; the highest 2% begin near 0.51. This excerpt belongs to a sample that is enriched for the highest values.

B1: Caulobacter ParB omega fusion; a variant is named by its letters at X, in order, B8GW30 (parent)
chain: MESVVVGEPGMSEGRRGLGRGLSALLGEVDAAPAQAPGEQLGGSREAPIEILQRNPDQPRRTFREEDLEDLSNSIREKGVLQPILVRPSPDTAGEYQIVAGERAWRAAQRAGLKTVPIMVRELDDLAVLEIGIIENVQRADLNVLEEALSYKVLMEKFERTQENIAQTIGKSXSHVANXMRLLXLPDEVQSYLVSGELTAXHARAIAAAADPVALAKQIIEGGLSVRETEALARKAPNLSAGKSKGGRPPRVKDTDTQALESDLSSVLGLDVSIDHRGSTGTLTITYATLEQLDDLCNRLTRGI

Variants of: B1
Assay: one-hybrid fitness for binding parS DNA (scaled: cognate 1, non-cognate 0); higher = stronger binding
Conditions: with parS DNA site
Method in brief: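 On M9-minus-histidine containing 0.1 mM IPTG and 5 mM 3-AT, E. coli USO cells with a HIS3 reporter, site 19 bp from the promoter, grew 48 hours at 37°C to select Caulobacter ParB libraries randomised at four specificity codons. Plasmids from before and after were Illumina-sequenced, with three replicate libraries pooled and variants under 10 reads left out. Fitness is the log change in variant-to-wild-type read ratio, rescaled against cognate and non-cognate.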

Variant | one-hybrid fitness for binding parS DNA
NALR | ≤ 0.2
TTTT | ≤ 0.2
IISE | ≤ 0.2
HKNW | ≤ 0.2
PIET | ≤ 0.2
ILAD | ≤ 0.2
RHFH | ≤ 0.2
RHFD | ≤ 0.2
RHAP | ≤ 0.2
RHFS | 0.965
RHAN | 0.371
RHAS | 0.933
LHQT | ≤ 0.2
RQFM | 0.279
RQFY | 0.398
RQFC | 0.816
RQAC | 0.947
RQAQ | ≤ 0.2
RQAF | 0.25
LNHR | ≤ 0.2
ERQR | ≤ 0.2
SWSW | ≤ 0.2
TRLI | ≤ 0.2
CQYS | ≤ 0.2

Variant | one-hybrid fitness for binding parS DNA
LSGY | ≤ 0.2
HRTK | ≤ 0.2
RLMH | 0.291
RLMP | 0.229
RPMC | ≤ 0.2
RIMC | 0.986
RIMD | 0.234
RLMC | 0.992
RRMH | ≤ 0.2
RCMC | 0.976
RDMC | ≤ 0.2
RIMN | 0.39
RRMD | ≤ 0.2
RRMC | 0.625
IMTG | ≤ 0.2
GAKE | ≤ 0.2
CNSF | ≤ 0.2
GRPA | ≤ 0.2
CRST | ≤ 0.2
IKCT | ≤ 0.2
RAMC | 0.956
RAMR | ≤ 0.2
RMMN | 0.435
RKMP | ≤ 0.2

Variant | one-hybrid fitness for binding parS DNA
RAMQ | ≤ 0.2
RFMC | 0.824
RFMN | 0.242
RMMP | ≤ 0.2
RFMD | ≤ 0.2
RMMC | 0.992
RKMC | 0.897
RKMH | ≤ 0.2
TLMF | ≤ 0.2
GTMC | ≤ 0.2
LVSA | ≤ 0.2
ITSK | ≤ 0.2
DYWG | ≤ 0.2
THDS | ≤ 0.2
RKMK | ≤ 0.2
YPLS | ≤ 0.2
RHMP | ≤ 0.2
RTMP | ≤ 0.2
RHMC | 0.908
RTMN | 0.433
RSMP | ≤ 0.2
RTMC | 0.982
RHMN | 0.389
RSMC | 0.928

Variant | one-hybrid fitness for binding parS DNA
RSMD | ≤ 0.2
AGSI | ≤ 0.2
PTDS | ≤ 0.2
FNHS | ≤ 0.2
TAPE | ≤ 0.2
GYWS | ≤ 0.2
EPIG | ≤ 0.2
PHQC | ≤ 0.2
MHER | ≤ 0.2
KLAC | ≤ 0.2
REYS | 0.287
RERS | 0.529
RERH | ≤ 0.2
REVG | ≤ 0.2
REKG | 0.533
REVS | ≤ 0.2
REYG | ≤ 0.2
REKS | 0.66
REKN | ≤ 0.2
QTIM | ≤ 0.2
KYAR | ≤ 0.2
EYFS | ≤ 0.2
PLFV | ≤ 0.2
VHQV | ≤ 0.2

Variant | one-hybrid fitness for binding parS DNA
TPHK | ≤ 0.2
RYCN | 0.382
RYYH | ≤ 0.2
RYNK | ≤ 0.2
RYCG | 0.974
RYHG | 1
RYYN | 0.383
RYYG | 0.997
RYCD | ≤ 0.2
RYNY | 0.466
RYNG | 0.975
RYHK | ≤ 0.2
RYHQ | ≤ 0.2
IKAI | ≤ 0.2
HHKY | ≤ 0.2
RSDE | ≤ 0.2
FGTM | ≤ 0.2
PPRW | ≤ 0.2
KGNG | ≤ 0.2
QLTS | ≤ 0.2
DASE | ≤ 0.2
GPYH | 0.233
GWLC | ≤ 0.2
EELW | ≤ 0.2

Variant | one-hybrid fitness for binding parS DNA
SCTR | ≤ 0.2
IRQT | ≤ 0.2
VEHR | ≤ 0.2
RYWG | 0.89
RYLM | 0.324
RYGR | ≤ 0.2
RYGF | 0.205
RYLY | 0.462
RYSP | ≤ 0.2
RYSD | ≤ 0.2
RYGG | 0.97
RYWK | ≤ 0.2
RYWQ | ≤ 0.2
RYSG | 0.984
RYLG | 0.986
AIYV | ≤ 0.2
RKII | ≤ 0.2
QIVC | ≤ 0.2
KAHG | ≤ 0.2
VQHT | ≤ 0.2
HLQY | ≤ 0.2
RYRP | ≤ 0.2
RYRH | ≤ 0.2
RYQM | 0.31

Variant | one-hybrid fitness for binding parS DNA
RYQG | 0.971
RYQF | 0.207
RYDG | 0.913
RYDP | ≤ 0.2
RYRG | 0.92
RYDH | ≤ 0.2
SLFE | ≤ 0.2
WPSR | ≤ 0.2
QMHP | ≤ 0.2
VYQY | ≤ 0.2
SHPH | ≤ 0.2
RWNY | 0.339
RWRT | 0.722
RWFT | 0.497
RWNQ | ≤ 0.2
RWIT | 0.387
RWAR | ≤ 0.2
RWNT | 0.682
RWAT | 0.614
RWDT | 0.512
RWET | 0.437
PRFH | ≤ 0.2
HAWM | ≤ 0.2
IKVG | ≤ 0.2

Variant | one-hybrid fitness for binding parS DNA
EEHS | ≤ 0.2
NPMG | ≤ 0.2
CKHA | ≤ 0.2
GRFC | ≤ 0.2
PTDC | ≤ 0.2
AWVV | ≤ 0.2
DFLV | ≤ 0.2
TRVH | ≤ 0.2
KVCE | ≤ 0.2
NTDV | ≤ 0.2
SNDS | ≤ 0.2
RWCY | ≤ 0.2
RWCT | 0.611
RWHT | 0.655
RWPT | 0.284
RWCF | ≤ 0.2
RWGT | 0.548
RWYT | 0.596
RWWT | 0.507
PDGT | ≤ 0.2
PKSV | ≤ 0.2
QRHM | ≤ 0.2
THKG | ≤ 0.2
MWHG | ≤ 0.2

Variant | one-hybrid fitness for binding parS DNA
YDRG | ≤ 0.2
TVTH | ≤ 0.2
GSYT | ≤ 0.2
MYQT | ≤ 0.2
GLVV | ≤ 0.2
RWQD | ≤ 0.2
RWLT | 0.556
RWSN | 0.318
RWQN | 0.264
RWSD | ≤ 0.2
RWKT | 0.811
RWQT | 0.618
RWKQ | ≤ 0.2
RWST | 0.665
RWVT | 0.43
THYN | ≤ 0.2
TFIW | ≤ 0.2
SPRC | ≤ 0.2
DYFS | ≤ 0.2
HAPN | ≤ 0.2
RKAW | ≤ 0.2
FTYI | ≤ 0.2
RVVV | ≤ 0.2
SIHC | ≤ 0.2

Variant | one-hybrid fitness for binding parS DNA
LMAG | ≤ 0.2
QCAE | ≤ 0.2
RLFP | ≤ 0.2
RLAC | 0.995
RLFC | 0.948
RLAM | 0.342
RLAR | ≤ 0.2
RLFH | 0.258
FKTR | ≤ 0.2
LCPN | ≤ 0.2
GYEP | ≤ 0.2
RADA | 0.563
DACA | ≤ 0.2
RACA | 0.609
RANA | 0.595
NANA | ≤ 0.2
RAIA | 0.461
RAYA | 0.602
RAPA | 0.231
FRDR | ≤ 0.2
TQKT | ≤ 0.2
WTHY | ≤ 0.2
REHK | ≤ 0.2
GALF | ≤ 0.2

Variant | one-hybrid fitness for binding parS DNA
VMFV | ≤ 0.2
LLFI | ≤ 0.2
RAQA | 0.548
DARA | ≤ 0.2
NARA | ≤ 0.2
RARA | 0.658
NAQA | ≤ 0.2
PICM | ≤ 0.2
LVHY | ≤ 0.2
WEWS | ≤ 0.2
SNSE | ≤ 0.2
RTDN | 0.404
RTNS | 0.874
RTND | ≤ 0.2
RTDS | 0.989
RTNN | 0.424
RTDH | ≤ 0.2
FLHS | ≤ 0.2
LGVG | ≤ 0.2
ALYT | ≤ 0.2
QTLN | ≤ 0.2
DVLN | ≤ 0.2
TSTW | ≤ 0.2
EGNL | ≤ 0.2

Variant | one-hybrid fitness for binding parS DNA
RQDQ | ≤ 0.2
RQDK | ≤ 0.2
RQNN | 0.435
RQND | 0.221
RQNC | 0.947
RQDC | 0.863
AQKR | ≤ 0.2
ICTY | ≤ 0.2
TAVI | ≤ 0.2
FVPC | ≤ 0.2
LNCS | ≤ 0.2
DVAA | ≤ 0.2
NVAA | ≤ 0.2
RVAA | 0.582
RVFA | 0.611
ELAG | ≤ 0.2
GGPT | ≤ 0.2
CRIG | ≤ 0.2
ILFC | ≤ 0.2
DQVG | ≤ 0.2
LIPT | ≤ 0.2
RQPT | 0.387
RQIS | 0.87
RQPP | ≤ 0.2

Variant | one-hybrid fitness for binding parS DNA
RQID | ≤ 0.2
RQPS | 0.535
RQIT | 0.647
RQIR | ≤ 0.2
RQIP | ≤ 0.2
RQPC | 0.426
RQIY | 0.256
RQPN | ≤ 0.2
RQIC | 0.735
PHRE | ≤ 0.2
KTEC | ≤ 0.2
QHGS | ≤ 0.2
NLTC | ≤ 0.2
VSIA | ≤ 0.2
TPVW | ≤ 0.2
SHLF | ≤ 0.2
STKF | ≤ 0.2
TPQT | ≤ 0.2
